From PubChem BioAssay
Active and inactive are the calls of the source.

Columns and labels:
[1] = system: Plasmodium falciparum Sir2 (PF13_0152, Sir2A); assay: Plasmodium falciparum Sir2A binding compounds – biochemical, small-molecule microarray, 635 nm fluorescence, primary screen (AID 1098); conditions: fluorescence 635 nm, higher = more signal;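 also: score merges spot fluorescence intensity with its signal-to-noise ratio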
[2] = probe aDKK1 binding to arrayed compounds – biochemical, biotinylated probe, 635/667 nm fluorescence, primary screen (AID 1099); conditions: small-molecule microarray, higher = more signal;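 also: score merges 667nm spot fluorescence with signal to noise across triplicate slides; reference of the scale not given here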
[3] = probe aCHRDL2 binding to arrayed compounds – biochemical, biotinylated probe, 635/667 nm fluorescence, primary screen (AID 1100); conditions: small-molecule microarray, higher = more signal
[4] = change in splice reporter luminescence, either direction, cell-based, HEK293, spliceosome inhibition project, primary screen (AID 1101); conditions: HEK293 splicing luciferase reporter, 24 h, higher = more signal, called active from +8 up or from −8 down;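 also: HEK293 cells carrying a splicing-competent luciferase reporter gene; test concentration not given here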
[5] = biological target: Fibroblast growth factor 10 (Homo sapiens) (UniProt O15520); assay: compounds binding fibroblast growth factor 10 – biochemical, small-molecule microarray, 635 nm fluorescence, primary screen (AID 1102); conditions: FGF10 binding, fluorescence 635 nm, higher = more signal
Chain of Fibroblast growth factor 10 (Homo sapiens) (O15520 whole entry, looked up): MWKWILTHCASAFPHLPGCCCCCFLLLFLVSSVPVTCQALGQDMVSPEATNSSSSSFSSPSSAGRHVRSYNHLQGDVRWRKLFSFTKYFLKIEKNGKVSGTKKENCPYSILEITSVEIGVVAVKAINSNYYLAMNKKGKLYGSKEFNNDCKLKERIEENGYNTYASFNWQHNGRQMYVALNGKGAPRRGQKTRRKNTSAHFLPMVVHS

[6] = system: glycogen synthase kinase-3 (GSK3A per assay name; protocol says GSK3B); assay: compounds binding glycogen synthase kinase-3 – biochemical, small-molecule microarray, 635 nm fluorescence, GSK3A, primary screen (AID 1103); conditions: fluorescence 635 nm, higher = more signal; also: the record names both GSK3A and GSK3B
[7] = biological target: Epidermal growth factor receptor (Homo sapiens) (UniProt P00533); assay: compounds binding epidermal growth factor receptor – biochemical, small-molecule microarray, 635 nm fluorescence, primary screen (AID 1104); conditions: EGFR binding, higher = more signal;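 also: score merges 667 nm emission intensity with spot signal to noise over triplicate slides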
Chain of Epidermal growth factor receptor (Homo sapiens) (P00533 whole entry, looked up): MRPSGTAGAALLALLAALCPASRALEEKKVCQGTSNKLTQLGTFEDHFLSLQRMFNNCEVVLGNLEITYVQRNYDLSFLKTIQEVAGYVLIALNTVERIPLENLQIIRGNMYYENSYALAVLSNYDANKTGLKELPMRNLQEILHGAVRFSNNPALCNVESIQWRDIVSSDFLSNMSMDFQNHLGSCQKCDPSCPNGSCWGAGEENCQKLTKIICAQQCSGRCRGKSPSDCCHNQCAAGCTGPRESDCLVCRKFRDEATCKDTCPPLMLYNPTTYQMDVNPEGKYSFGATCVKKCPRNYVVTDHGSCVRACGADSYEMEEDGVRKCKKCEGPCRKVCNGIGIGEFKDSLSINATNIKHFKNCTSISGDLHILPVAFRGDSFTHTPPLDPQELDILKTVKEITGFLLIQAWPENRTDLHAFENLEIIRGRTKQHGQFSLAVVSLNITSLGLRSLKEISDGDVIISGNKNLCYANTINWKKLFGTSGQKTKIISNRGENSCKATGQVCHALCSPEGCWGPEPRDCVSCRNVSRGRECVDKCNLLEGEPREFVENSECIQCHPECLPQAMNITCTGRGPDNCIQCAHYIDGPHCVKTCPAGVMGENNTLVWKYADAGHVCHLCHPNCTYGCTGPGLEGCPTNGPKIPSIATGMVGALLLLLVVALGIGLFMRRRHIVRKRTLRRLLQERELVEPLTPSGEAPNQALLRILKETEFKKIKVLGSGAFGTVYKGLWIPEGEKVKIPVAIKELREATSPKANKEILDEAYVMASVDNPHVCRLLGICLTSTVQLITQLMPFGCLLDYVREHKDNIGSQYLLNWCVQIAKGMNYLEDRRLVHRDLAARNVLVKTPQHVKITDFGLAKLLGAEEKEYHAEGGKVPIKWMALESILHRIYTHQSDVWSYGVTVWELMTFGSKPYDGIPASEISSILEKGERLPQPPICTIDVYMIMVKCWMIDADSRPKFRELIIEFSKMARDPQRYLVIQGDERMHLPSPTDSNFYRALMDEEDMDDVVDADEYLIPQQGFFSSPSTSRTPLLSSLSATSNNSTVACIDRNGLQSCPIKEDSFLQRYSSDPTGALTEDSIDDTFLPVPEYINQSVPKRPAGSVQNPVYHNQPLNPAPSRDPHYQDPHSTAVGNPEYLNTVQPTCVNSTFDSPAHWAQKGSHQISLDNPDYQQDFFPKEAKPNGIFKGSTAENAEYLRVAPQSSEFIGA

[8] = biological target: Follistatin-related protein 3 (Homo sapiens) (UniProt O95633); assay: compounds binding follistatin-related protein 3 – biochemical, small-molecule microarray, 635 nm fluorescence, primary screen (AID 1105); conditions: FSTL3 binding, higher = more signal;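 also: score merges emission near 667 nm and signal to noise per printed spot across three slides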
Chain of Follistatin-related protein 3 (Homo sapiens) (O95633 whole entry, looked up): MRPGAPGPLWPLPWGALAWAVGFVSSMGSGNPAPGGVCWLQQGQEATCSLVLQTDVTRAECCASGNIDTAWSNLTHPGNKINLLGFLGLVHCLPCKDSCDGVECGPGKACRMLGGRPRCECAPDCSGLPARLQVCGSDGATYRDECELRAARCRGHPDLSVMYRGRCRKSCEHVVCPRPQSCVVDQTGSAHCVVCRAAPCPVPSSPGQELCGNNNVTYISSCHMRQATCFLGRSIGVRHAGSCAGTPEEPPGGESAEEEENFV

[9] = biological target: Dickkopf-related protein 1 (Homo sapiens) (UniProt O94907); assay: small molecules binding DKK1 protein – biochemical, small-molecule microarray, 635 nm fluorescence scan, primary screen (AID 1106); conditions: higher = more signal;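 also: score merges emission near 667 nm with signal to noise over three replicate slides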
Chain of Dickkopf-related protein 1 (Homo sapiens) (O94907 whole entry, looked up): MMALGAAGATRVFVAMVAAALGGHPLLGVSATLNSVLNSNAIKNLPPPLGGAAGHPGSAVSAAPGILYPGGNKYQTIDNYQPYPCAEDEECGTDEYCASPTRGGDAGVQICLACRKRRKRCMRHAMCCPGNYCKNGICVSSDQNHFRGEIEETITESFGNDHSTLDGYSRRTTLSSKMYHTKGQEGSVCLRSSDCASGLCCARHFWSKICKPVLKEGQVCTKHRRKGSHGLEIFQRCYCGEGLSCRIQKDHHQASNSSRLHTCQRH

[10] = system: Inhibin beta A chain (activin A); assay: small molecules binding activin A – biochemical, small-molecule microarray, 635 nm fluorescence scan, primary screen (AID 1107); conditions: INHBA, higher = more signal;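 also: mouse activin A protein probed at 4.33 µg/mL on printed slides; score merges bound-protein fluorescence near 667 nm with spot signal-to-noise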

Row | SMILES | composite z-score [1] | composite z-score [2] | composite z-score [3] | z-score [4] | composite z-score [5] | composite z-score [6] | composite z-score [7] | composite z-score [8] | composite z-score [9] | composite z-score [10]
1 | COC(=O)C(CC#Cc1ccc2c(c1)[C@]1(C(=O)N2)[C@H](c2ccccc2OCCO)N2[C@H](c3ccccc3)[C@H](c3ccccc3)OC(=O)[C@H]2[C@@H]1C(=O)Nc1nc2ccccc2s1)C(=O)OC | 1.21 | -0.0226 | -0.0159 | -0.333 (inactive) | 1.3 | 1.21 | 0.312 | 0.806 | 0.171 | 0.245
2 | CCCCC=C[C@@H](NC(=O)CCc1ccccc1)c1ccccc1 | 0.956 | 0.401 | -0.0262 | 11.9 (active) | 0.919 | 0.869 | 0.51 | 0.188 | 0.248 | 0.724
3 | COCC(=C=CC[C@@H](O)c1ccccc1OCCO)C[C@@H](O)COCc1ccccc1 | 0.72 | 0.724 | 0.167 | -1.48 (inactive) | 1.21 | 0.732 | -1.19 | -0.268 | -0.466 | 1.24
4 | CC(C)C(CO)N1C(=O)[C@@H]2[C@H]3C(=O)OCC=C[C@H]3OC23C=CCN(CCN2CCOCC2)C(=O)[C@@H]13 (stereo not given in full) | 1.15 | -0.385 | -0.538 | 0.653 (inactive) | -0.505 | -0.118 | -0.409 | 0.351 | 0.286 | 0.934
5 | O=C1c2ccccc2C(=O)C2CC([C@H]3Oc4ccccc4S(=O)(=O)N4CCC[C@@H]34)=CCC12 (stereo not given in full) | -0.41 | -0.158 | -0.119 | -0.279 (inactive) | 0.0804 | 0.301 | 0.153 | -0.26 | 0.187 | 0.771
6 | CC(C)CCC[C@@H](C)[C@H]1CC[C@@]2(C)C3=C(CC[C@]12C)[C@@]1(C)CC[C@H](OC(=O)c2ccc(N)cc2)C(C)(C)C1CC3 (stereo not given in full) | 0.347 | -0.285 | -0.761 | -0.925 (inactive) | 0.331 | 0.833 | 0.614 | 0.587 | 1.4 | -0.023
7 | CC(C)(C)OC(=O)CC[C@@]1(C(=O)N2CCCCC2)N=C(c2ccc(OCCCO)cc2)O[C@@H]1c1ccccc1N=[N+]=[N-] | 1.13 | 0.977 | 0.964 | -0.405 (inactive) | 1.19 | 1.3 | 0.32 | 1.1 | -0.139 | 0.899
8 | CCOC(=O)C[C@H]1[C@H](OC(=O)c2ccc(C(=O)c3ccccc3)cc2)[C@@H](NC(=O)C2CCCCC2)c2cc(OCCCO)ccc2N1C(=O)Cc1ccc(OC)cc1 | 0.331 | 0.765 | 0.7 | 0.0309 (inactive) | 0.547 | 0.328 | 0.285 | 0.459 | 0.0351 | 0.666
9 | COCCCNC(=O)[C@]1(Cc2ccccc2)N=C(c2ccc(OCCCO)cc2)O[C@@H]1c1ccccc1N=[N+]=[N-] | 0.816 | 0.346 | 0.879 | -1.51 (inactive) | 1.26 | 1.33 | -0.184 | 0.481 | -0.267 | 0.618
10 | O=[N+]([O-])c1ccc(C[n+]2ccc(-c3ccc(CO)cc3)cc2)o1 | 1.2 | -0.0024 | 0.192 | -0.0885 (inactive) | 0.527 | 0.213 | 0.224 | 1.45 | 0.253 | 1.86
11 | COC(=O)[C@@]1(Cc2ccc(OC)cc2)[C@H]2c3cc(C(=O)N4CCCC4)n(CCc4ccc(O)c(OC)c4)c3C[C@H]2CN1C(=O)c1ccccc1 | -0.0995 | 0.527 | 1.09 | -0.928 (inactive) | -0.317 | -0.175 | -0.481 | -0.892 | -1.13 | 1.04
12 | CCC[C@@H]1C[C@@]1(CCC)[C@@H](NC(=O)c1cccs1)c1ccc(Cl)cc1 | -0.67 | 0.119 | 1.09 | -1.15 (inactive) | -0.341 | -0.919 | -2.21 | -2.17 | -1.76 | 0.948
13 | CCOC(=O)C1=CC[C@@H](c2ccc(N(CC)CC)cc2)N(S(=O)(=O)c2ccc(C)cc2)[C@H]1c1ccc([N+](=O)[O-])cc1 | 0.468 | 0.592 | 1.33 | -1.26 (inactive) | -0.69 | -1.04 | -1.17 | -0.966 | -1.59 | 1.04
14 | COC(=O)[C@]1(Cc2ccccc2CN=[N+]=[N-])N=C(c2ccc(OCCCO)cc2)O[C@@H]1c1ccccc1 | 1.15 | -0.0032 | 0.987 | -2.04 (inactive) | -1.34 | -1.08 | -1.46 | -0.869 | -1 | 0.53
15 | CC(C)CN1C(=O)[C@@]2(Cc3ccccc31)c1ccccc1C(=O)N(Cc1ccccc1)[C@H]2c1ccc(CO)cc1 | -0.743 | 0.236 | 0.514 | -0.489 (inactive) | -0.701 | -0.776 | -0.636 | 0.554 | -0.952 | -0.298
16 | CCCCCCC#C[Si](O[C@H](c1ccccc1)c1cn(Cc2cccc(Cl)c2)nn1)(C(C)C)C(C)C | 1.11 | -0.166 | -0.287 | -0.577 (inactive) | 0.155 | 0.57 | 0.269 | 0.309 | 0.0628 | 0.308
